# HT1080-NT tox: qHTS for induction of synthetic lethality in tumor cells producing 2HG: qHTS for the HT-1080-NT fibrosarcoma cell line | HT-1080-NT fibrosarcoma viability, CellTiter-Glo ATP luminescence, 48 h | Potency, µM (doses to about 46.1 µM), most hits filed as cytotoxic | 1.6% of 360,000 active;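 also: NT is the 2HG producing partner of a matched IDH1 knockdown line; nearly all actives have a fitted effect of over 55% in size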
#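 Viability by CellTiter-Glo luminescence after 48 h compound exposure at 37C of HT-1080-NT cells (750/well, RPMI, 5% FBS). % activity scaled between DMSO wells and medium-only wells, then curve-fitted and categorized by curve class.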
# KB-V1 cytotox: qHTS assay for MDR1-selective chemotherapeutics: Primary screen using the drug-selected MDR subline cells KB-V1; 3.4% of 400,000 active; KB-V1 MDR cells viability, CellTiter-Glo, 72 h; Potency, µM (highest dose often 46.1 µM), actives largely listed as cytotoxic; AID 1347076, 2019; also: nearly all actives have a fitted effect of over 60% in size
#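 Cells of the MDR subline KB-V1 are plated, dosed with compound at multiple concentrations, and incubated 72 h at 37 degrees C; CellTiter-Glo is then added and luminescence read after 10 min.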
# HT1080 IDH1KD tx: qHTS for induction of synthetic lethality in tumor cells producing 2HG: qHTS for the HT-1080-IDH1KD cell line; AID 686971, 2013; HT-1080 IDH1 knockdown viability, ATP luminescence, 48 h; 2% of 360,000 active; Potency, µM (top dose mostly 46.1 µM), actives largely listed as cytotoxic
#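 IDH1KD HT-1080 cells, 750/well, RPMI + 5% FBS; compound pinned after 2 h settling; 48 h, 37 °C; CellTiter-Glo luminescence; % activity normalised to DMSO and no-cell wells; curves fitted, classed by r2 and efficacy.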
# DT40 TDP1 CPT: qHTS for Inhibitors of human tyrosyl-DNA phosphodiesterase 1 (TDP1): qHTS in cells in presence of CPT; Potency, µM (titrated, usually from 46.2 µM), usual class: inhibitors; 12% of 420,000 active; chicken DT40 Tdp1-/-;hTDP1 cells + 20 nM CPT, ATP luminescence, 48 h; also: nearly all actives have a fitted effect of over 55% in size
#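 Cell growth measured by CellTiter-Glo luminescence after a minimum 48 h, 37 C compound exposure with 20 nM CPT in Tdp1-knockout DT40 cells stably expressing hTDP1, seeded 400/well; qHTS titration format.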
# KB-3-1 cytotox: qHTS assay for MDR1-selective chemotherapeutics: Primary screen using the parental adenocarcinoma cell KB-3-1; KB-3-1 viability, CellTiter-Glo ATP luminescence, 72 h; Potency, µM (series often up to 46.1 µM), actives largely listed as cytotoxic; 1.4% of 400,000 active; also: nearly all actives have a fitted effect of over 60% in size
#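 Parental KB-3-1 viability, qHTS format: 72 h compound exposure, 37 °C; CellTiter-Glo; media-only wells and DMSO plates as controls; concentration-effect fits on corrected data.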
# TDP1 cell noCPT: qHTS for Inhibitors of human tyrosyl-DNA phosphodiesterase 1 (TDP1): qHTS in cells in absence of CPT; DT40 Tdp1-/- hTDP1 cells, no CPT, ATP luminescence, 48 h; Potency, µM (titrated, usually from 46.2 µM), actives largely listed as inhibitors; 15% of 420,000 active; also: nearly all actives have a fitted effect of over 55% in size
#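 Growth of hTDP1-complemented DT40 Tdp1-knockout cells is measured by ATP luminescence after at least 48 hr compound exposure at 37 °C, with DMSO substituting for the 20 nM CPT used in the parallel screen.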
# Hits are given with their value; i = inactive; ? = inconclusive; nt = not tested or not shown; ! = repeats disagree. Shown are actives, neighbours in structure and some others; about 19% of the full set was active somewhere. Calls follow the shape of the dose curve; as a rule, active = well fitted curve in the direction sought with a large enough effect; inconclusive = small, poorly fitted or top-dose-only effect, or another doubt; inactive = no such curve, though single readings can be large; an effect the other way counts as inactive or inconclusive.
SMILES,HT1080-NT tox,KB-V1 cytotox,HT1080 IDH1KD tx,DT40 TDP1 CPT,KB-3-1 cytotox,TDP1 cell noCPT
COc1cccc2c1Oc1ncccc1N(C(=O)CCC(=O)NCc1ccc(N(C)C)cc1)C2,nt,i,nt,?,i,i
Cc1nnc2sc(-c3ccc(-c4ccc(Cl)c(C(F)(F)F)c4)o3)nn12,i,15µM,i,?,i,?
Cc1ccc(C)c(N2CCN(C(=O)C34CC5CC(C3)CC(n3nnc(C)n3)(C5)C4)CC2)c1,?,?,?,6.5µM,?,7.3µM
CC(=O)Nc1ccc(NC(=O)C2(C)Cc3c(-c4cccc(NC(C)=O)c4)ccnc3O2)cc1 (configuration not stated),i,i,i,i,i,i
Cc1ccc(CN2C(=O)CN(C3CCC(C)CC3)C(=O)C2c2ccc(F)cc2)cc1 (configuration not stated),nt,nt,nt,i,nt,?
Cc1cc(C)n(CC(C)NC(=O)c2cc(COc3ccc(F)c(F)c3)on2)n1 (configuration not stated),i,i,i,?,i,16µM
Cc1ccc(CNc2nc3ccc(C)cc3n3nnnc23)cc1,nt,?,nt,i,i,i
CC(=O)c1cc(NC(=O)c2ccc(C)cc2)c(=O)oc1C,i,i,?,23µM,i,?
O=C1/C(=C/c2ccncc2)CCC/C1=C\c1ccncc1,4.6µM,?,4.1µM,2.1µM,7.3µM,0.82µM
Cc1ccc2c(C)nc(Nc3nc(CSc4nnc(C)s4)cc(=O)[nH]3)nc2c1,?,i,?,11µM,?,20µM
CCC(C)[C@H](NC(=O)[C@@H]1Cc2c([nH]c3ccccc23)C2c3ccccc3C(=O)N21)C(=O)N1CCC[C@@H]1C(=O)O (some centres not stated),i,i,i,i,i,i
COc1ccc(C)cc1NC(=O)CN1CCN(c2ccc(F)cc2)CC1,i,i,i,20.6µM,i,23.1µM
O=C(NCc1ccc2c(c1)OCO2)c1cc2n(n1)C(C(F)(F)F)CC(c1ccc3c(c1)OCO3)N2 (configuration not stated),i,i,i,?,i,i
COCCCNC(=O)/C(C#N)=C/c1c(N2CCN(C)CC2)nc2c(C)cccn2c1=O,i,i,i,i,i,i
O=C1NC[C@@H](Cc2cccc3ccccc23)N(CCc2cccc(F)c2)C1=O,i,i,i,?,i,?
S=c1[nH]nc([C@@H]2C[C@H]2c2ccccc2)n1-c1ccccc1Cl,i,i,i,i,i,i
CCC(C)NC(=O)CCc1c(C)nc2c(c(C)nn2-c2ccc(C)cc2)c1C (configuration not stated),nt,nt,nt,14.6µM,nt,7.31µM
CCOC(=O)C1CCN(C(=O)Cn2ncc3c4ccccc4n(Cc4ccccc4)c3c2=O)CC1,nt,nt,nt,8.2µM,nt,7.3µM
C/C(=N\NC(=O)Cn1nc(C)c(Br)c1C)c1cccs1,i,15µM,i,i,i,?
CCOc1ccccc1CNC(=O)CCc1cn(Cc2ccc(Cl)cc2)c2ccccc12,nt,nt,nt,18µM,nt,16µM
COc1ccc(C(=O)Nc2ccc(-c3nnc4n3CCCCC4)cc2)cc1OC,nt,?,nt,13µM,i,13µM
CCCN1CCC(=O)N(CCN=[N+]=[N-])CC1,i,i,i,i,i,i
N#C/C(=C\C1=C(N2CCOCC2)C(=C\c2ccc(Cl)cc2)/CC1)C(=O)Nc1ccccc1F,i,i,i,16µM,i,12µM
CC(=O)Nc1cccc(-c2cccc3nccn23)c1,i,i,i,i,i,i
CCOC(=O)C[C@H]1c2cc(C(F)(F)F)ccc2S(=O)(=O)N1C(C)C,i,?,i,i,i,?
COc1cc(-c2cc(C(=O)Nc3ccc(S(=O)(=O)NCc4ccco4)cc3)c3ccccc3n2)cc(OC)c1OC,i,i,i,4.6µM,?,2.9µM
COc1cc(NC(=O)c2nn(C)c3c2COc2ccccc2-3)cc(OC)c1OC,nt,nt,nt,4.61µM,nt,3.26µM
COc1ccc(NS(=O)(=O)c2ccc(S(=O)(=O)N3CCCC3)cc2)cc1,i,?,i,?,i,21µM

# Screening results (PubChem BioAssay)
